# From PubChem BioAssay
# TAG inh: inhibitors of triacylglycerol accumulation; H9c2 cells, Nile Red lipid (TAG) fluorescence; cells loaded with 200 µM oleic acid; inhibition, % at 12.5 µM; hit rate 0.66% among 230,000; AID 651582;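 active = pattern-corrected inhibition of lipid staining of at least 50% with the nuclear-stain viability signal not falling by more than 50%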;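 also: 0% = DMSO wells and 100% = triacsin C control wells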
# CHT PAM: allosterically activates the human high affinity choline transporter. CHT-expressing cells, membrane potential dye, choline EC20; stronger effect = higher value; LV-AA mutant CHT in HEK293 cells. hit rate 0.49% among 310,000. AID 488977. B-score at 10 µM. Q9GZV3;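 active = initial fluorescence not abnormally high and integrated response B-score, plate-corrected, over 3 SD above library mean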
# CHT inh: inhibitors of human choline transporter CHT; B-score at 10 µM; hit rate 0.86% among 310,000; AID 488975; CHT-expressing cells, membrane potential dye, choline response; stronger effect = lower value;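 active = B-score over 3 SD under the library average, and starting fluorescence ratio not unusually high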;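 also: choline stimulus applied at its EC90 after an EC20 pre-addition; B-score computed on integrated fluorescence ratio after choline addition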
# Kir21 block: Kir2.1 (mouse) channel inhibition | P35561 | HEK293-Kir2.1, FluxOR thallium flux fluorescence; stronger effect = lower value | B-score at 10 µM | hit rate 0.85% among 310,000;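 active = fluorescence ratio B-score at or below minus 3 SD of library scores, with starting-brightness B-score within 2 SD, cut at about -4.2 in these data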;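 also: channel flux triggered by added potassium and thallium sulfate stimulus; B-score of peak minus minimum fluorescence over baseline after thallium stimulus; more negative B-score means stronger Kir2.1 block with less thallium influx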
# Target sequence (P35561 whole entry, looked up): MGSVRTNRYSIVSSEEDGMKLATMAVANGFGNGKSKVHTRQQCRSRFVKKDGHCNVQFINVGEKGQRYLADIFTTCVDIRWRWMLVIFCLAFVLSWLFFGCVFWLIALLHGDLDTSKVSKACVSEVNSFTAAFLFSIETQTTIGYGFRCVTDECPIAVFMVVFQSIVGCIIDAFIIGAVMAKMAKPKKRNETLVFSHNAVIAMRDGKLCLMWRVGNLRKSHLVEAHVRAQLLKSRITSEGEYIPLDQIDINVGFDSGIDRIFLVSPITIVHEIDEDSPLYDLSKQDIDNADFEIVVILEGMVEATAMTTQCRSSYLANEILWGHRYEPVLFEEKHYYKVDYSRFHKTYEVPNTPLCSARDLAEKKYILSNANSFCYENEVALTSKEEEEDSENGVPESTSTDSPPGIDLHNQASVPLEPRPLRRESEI
# CHT activ conf: human CHT activation, confirmatory screen; CHT-expressing cells, membrane potential dye fluorescence (FDSS); % of choline EC20–EC90 response window; HEK293 expressing CHT LV-AA mutant; choline added at its EC20; shares compounds with CHT PAM; AID 504833; activation, % at 10 µM; hit rate 91% among 2,500;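 active = primary screen active, with duplicate mean activation above negative control mean plus 3 SD, cut at about 11% in these data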
# HEK293 MP dye: counter-screen for CHT activators: effect in parental HEK293 cells | membrane potential dye fluorescence (FDSS); measured after EC20 choline addition | shares compounds with CHT PAM | ratio readout change at 10 µM, hits read low | AID 623908 | hit rate 62% among 2,500;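 active = duplicate-averaged ratio beyond 3 SD from buffer wells, up or down, though filed actives are nearly all decreases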
# TAG conf: triacylglycerol accumulation inhibition, confirmation. H9c2 lipid accumulation, Nile Red fluorescence; cells loaded with 200 µM oleic acid. inhibition, % at 12.5 µM. shares compounds with TAG inh. hit rate 71% among 990;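 active = mean inhibition across replicates of 40% or more; inactive = mean inhibition below 40%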;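 also: plate controls were DMSO only wells for no effect and Triacsin C treated wells for full effect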
# Starred values were filed as active, the others as inactive; i = inactive; nt = no result shown. Compounds with a hit are over-represented: about 2% of the library has one in this group of screens.
SMILES,TAG inh,CHT PAM,CHT inh,Kir21 block,TAG conf,others
O=C(c1ccoc1)N1CCN(c2cc(-c3cccc(F)c3)nc3cc(-c4cccc(Cl)c4)nn23)CC1,57*,nt,nt,nt,49*,
NC(=O)c1nsc(C(=O)N(Cc2cccnc2)C(C(=O)NC2CCCC2)c2ccc(F)cc2)c1N (configuration not stated),nt,i,i,1.4,nt,
C=CC[C@@H](CC(=O)N(CCO)Cc1ccccc1)C(=O)N[C@H](COC(=O)[C@@H](CC=C)CC(=O)OC(C)(C)C)C(C)(C)C,73*,nt,nt,nt,81*,
Cc1cc(NC(=O)c2ccco2)sc1C,-14,nt,nt,nt,nt,
CCOC(=O)c1c[nH]c2c(C)ccc(Cl)c2c1=O,nt,i,i,0.77,nt,
CCCCN(CC)CCNC(=O)CN(C)S(=O)(=O)c1ccc2c(c1)c(=O)n(C)c(=O)n2C,nt,i,i,-0.06,nt,CHT activ conf=32*;HEK293 MP dye=-34*
O=C(COC(=O)/C=C/c1cccc(F)c1)NC1CC1,-9,nt,nt,nt,nt,
CCOC(=O)c1cccc(NC(=O)c2ccc(N(C)C)cc2)c1,nt,i,i,-0.27,nt,
CC(Oc1ccccc1)C(=O)N=C1SC2CS(=O)(=O)CC2N1c1ccc(F)cc1 (configuration not stated),nt,i,i,1.1,nt,
COc1cc2c(cc1NC(=O)COCC(=O)O)oc1ccccc12,nt,i,i,-1.3,nt,CHT activ conf=46*;HEK293 MP dye=-45*
CCOC(=O)c1[nH]c2c(c1C)C(=O)CC(c1ccco1)C2 (configuration not stated),38,i,i,0.27,nt,
Clc1ccc2c(NCc3ccccc3)ccnc2c1,nt,i,i,-0.42,nt,
CCOC(=O)c1cc(-c2ccccc2)sc1NC(=O)C(C)N1C(=O)NC(C)(c2ccc(Cl)cc2)C1=O (configuration not stated),76*,i,i,-0.42,76*,
O=S(=O)(c1ccc(F)cc1)N1CCC(O)(c2ccc3c(c2)OCO3)CC1,nt,i,i,-1.6,nt,
CC(C)(C)C(=O)NCCCc1nc2ccccc2n1CCCOc1ccc(Cl)cc1,nt,12*,i,-2.5,nt,CHT activ conf=10;HEK293 MP dye=i
O=C1NC(Cc2ccc(O)cc2)c2nc3ccc(F)cc3c(=O)n2-c2cc3ccccc3cc21 (configuration not stated),78*,nt,nt,nt,67*,
CN(C)c1ccc(-c2n(C)c3ccccc3[n+]2C)cc1,nt,8.3*,i,0.64,nt,CHT activ conf=64*;HEK293 MP dye=-51*
CC(Oc1ccc(Cl)cc1)c1ccnn1S(=O)(=O)c1ccc(Cl)cc1 (configuration not stated),-33,i,i,0.31,nt,
Cc1cccn2c(=O)c3cc(C(=O)NC4CCCC4)c(=N)n(C4CCCC4)c3nc12,51*,i,i,0.97,44*,CHT activ conf=34*;HEK293 MP dye=-39*
CN1CCCC(n2nc(Cc3ccc(Cl)cc3)c3ccccc3c2=O)CC1 (configuration not stated),85*,i,i,-3.5,40*,CHT activ conf=44*;HEK293 MP dye=-30*
CCOC(=O)C1(CCOc2ccccc2)CCN(Cc2cccc(OC)c2O)CC1,-20,i,i,-1.2,nt,
Cc1ccc(S(=O)(=O)N2CCN(C(=O)CN3CCOCC3)C2c2ccccc2)cc1 (configuration not stated),16,8*,i,0.71,nt,CHT activ conf=-4;HEK293 MP dye=i
CN(C)c1nc(N)c([N+](=O)[O-])c(NCC2CCCO2)n1 (configuration not stated),3,i,i,1.8,nt,
COc1cccc(-c2nnc(SCC(=O)N3CCCc4ccccc43)o2)c1,2,i,i,-1.7,nt,
CC(C)CN(C(=O)CSc1nnc(-c2cccs2)n1N)c1c(N)n(Cc2ccccc2)c(=O)[nH]c1=O,17,6.7*,i,0.39,nt,CHT activ conf=26*;HEK293 MP dye=i
SMILES,TAG inh,CHT PAM,CHT inh,Kir21 block,TAG conf,others
CN(CCOc1cccc2ccccc12)Cc1ccccc1,4,i,i,-0.04,nt,
Cc1cccc(N(CC(O)CN2CCCC2)S(=O)(=O)c2ccccc2)c1 (configuration not stated),nt,i,i,-1.4,nt,
Cc1cccn2c(=O)c3cc(C(=O)NC4CCS(=O)(=O)C4)sc3nc12 (configuration not stated),0,6.4*,i,0.27,nt,CHT activ conf=51*;HEK293 MP dye=-43*
CN(C)C1=NC[C@H](Cc2ccccc2)N1CCCCc1ccccc1,3,i,i,nt,nt,CHT activ conf=16*;HEK293 MP dye=i
Cc1ccc(C(C(=O)NC2CCCCC2)N(Cc2ccco2)C(=O)Cc2c[nH]c3ccccc23)o1 (configuration not stated),39,6.4*,i,1.3,nt,CHT activ conf=26*;HEK293 MP dye=i
Cn1nnc2c[n+](CC(=O)c3ccc(Cl)cc3)cc(Br)c21,59*,i,i,-1.4,69*,CHT activ conf=59*;HEK293 MP dye=-89*
COc1ccc(-c2cc3nc(-c4ccccc4)cc(N4CCN(C(=O)c5ccccc5)CC4)n3n2)cc1,52*,nt,nt,nt,42*,
CC(=NNc1nc2ccccc2o1)c1cc2ccccc2cn1,-12,nt,nt,nt,nt,
COc1ccc(OC)c(S(=O)(=O)N2CCc3ccccc3C2)c1,0,i,i,-5,nt,
CC[n+]1c(C)n(C)c2cc(S(=O)(=O)N(C)C)ccc21,11,i,i,1.4,nt,
CCO[C@@H]1OC(C(=O)N2CCN(Cc3ccccc3)CC2)=C[C@H](c2ccc(C(F)(F)F)cc2)[C@H]1CCCO,53*,i,i,0.21,52*,
O=C(CCCCCNC(=O)N1CCn2c1nc1ccccc12)N[C@H](C(=O)O)c1ccccc1,nt,i,i,1.1,nt,
Cc1cc(C(=O)COC(=O)c2ccc([N+](=O)[O-])o2)c(C)n1CC1CCCO1 (configuration not stated),72*,i,i,-0.35,54*,
CCOC(=O)c1cc2c(=O)n3ccccc3nc2n(CC2CCCO2)c1=NC(=O)/C=C/c1ccccc1 (configuration not stated),19,i,i,0.93,nt,CHT activ conf=15*;HEK293 MP dye=i
Cc1ccc2c(CN3CCOCC3)cc(=O)oc2c1C,nt,i,i,-0.27,nt,
CCOCCOC(=O)c1ccc(NC(=O)C2COc3ccccc3O2)cc1 (configuration not stated),nt,i,i,-0.22,nt,
Cc1cc(NC(=O)CC2CCCC2)n(-c2nc3ccccc3[nH]2)n1,59*,i,i,3,54*,
N#Cc1nc(-c2cccc3ccccc23)oc1N1CCCCC1,1,i,i,-0.48,nt,
Cc1sc2c(=O)n3c(nc2c1C(=O)NCCCN1CCOCC1)CCCCC3,nt,6.9*,i,-0.26,nt,CHT activ conf=51*;HEK293 MP dye=-40*
CCCn1c(=N)c(C#N)cc2c(=O)n3ccccc3nc21,nt,7*,i,-1.2,nt,CHT activ conf=48*;HEK293 MP dye=-64*
O=S(=O)(N1CCCCC1)N1CCN(CC(O)COc2ccc3cc(Br)ccc3c2)CC1 (configuration not stated),nt,i,i,-1,nt,
COc1ccc2c(c1)c(C(=O)CN1CCOCC1)c(C)n2C,-23,i,i,0.74,nt,CHT activ conf=38*;HEK293 MP dye=-37*
